This is a sample that favours compounds with a hit; in the whole collection about 6.9% have one here.
Beta apoptosis = blocks beta cell apoptosis | INS-1E cytokine-induced death, ATP luminescence, 48 h; percent of positive-control rescue, neutral wells zero | 300,000 tested, 0.8% active | protection from apoptosis, % (no concentration beside the values);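 active means Every replicate reaches about 75%, or at least half do and their mean reaches it too, limit read from the data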;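 further: 0% = cytokine-treated negative control wells and 100% = positive control rescue; higher means more ATP so stronger rescue from cytokine killing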
SKKanGAS inh = blocks kanamycin growth of S. pyogenes SKKanGAS strain. BacTiter-Glo, 6 h. inhibition, % at 7.5 µM. 300,000 tested, 1.3% active. AID 1662;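 active means mean replicate score, as percent of positive control median, at least 50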;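 further: strain carries kanamycin resistance gene driven by streptokinase promoter and grows in 40 µg/ml kanamycin; loss of luminescence reflects streptokinase promoter inhibition or plain growth inhibition; 0% = median of DMSO wells and 100% = positive control at its reference dose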
NR3A LBD binder = modulators (binders) of human NR3A ligand-binding domain | AID 1259313 | NR3A LBD differential scanning fluorimetry, Tm shift; 0% = protein alone, 100% = glycine-bound protein | 340,000 tested, 2.5% active | Tm shift relative to glycine control, % at 25 µM;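 active means melting temperature shift of at least 10% of the positive control shift, at one fixed dose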
CSC inhib = cancer stem cell inhibition; cancer stem cell-like cells viability, luminescence; inhibition, % at 7.5 µM; 300,000 tested, 1.1% active; AID 2717; in the data active means inhibition above about 75%; tested in HMLE shEcad cells
Mdm2 MdmX PPI = disrupts the human Mdm2-MdmX interaction; SaOS-2 split-luciferase Mdm2/MdmX complementation, luminescence; 330,000 tested, 3% active; inhibition, % at 8 µM;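 active means inhibition of at least 50% at 8 µM in the primary screen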
Target sequence (O15151 whole entry, looked up): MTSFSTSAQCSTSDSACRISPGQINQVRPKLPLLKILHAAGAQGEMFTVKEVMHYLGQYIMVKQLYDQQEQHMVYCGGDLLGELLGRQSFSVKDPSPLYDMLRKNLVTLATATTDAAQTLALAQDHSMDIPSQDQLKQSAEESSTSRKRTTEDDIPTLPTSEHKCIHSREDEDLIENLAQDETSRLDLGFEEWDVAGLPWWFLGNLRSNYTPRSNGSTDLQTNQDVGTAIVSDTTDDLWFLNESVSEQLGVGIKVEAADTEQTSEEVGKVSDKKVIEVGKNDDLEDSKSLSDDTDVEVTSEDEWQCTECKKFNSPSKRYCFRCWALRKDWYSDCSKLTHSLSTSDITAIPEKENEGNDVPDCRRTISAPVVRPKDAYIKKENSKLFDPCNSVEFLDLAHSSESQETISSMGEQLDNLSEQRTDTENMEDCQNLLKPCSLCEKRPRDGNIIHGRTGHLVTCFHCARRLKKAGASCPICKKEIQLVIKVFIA
Target sequence (Q00987 whole entry, looked up): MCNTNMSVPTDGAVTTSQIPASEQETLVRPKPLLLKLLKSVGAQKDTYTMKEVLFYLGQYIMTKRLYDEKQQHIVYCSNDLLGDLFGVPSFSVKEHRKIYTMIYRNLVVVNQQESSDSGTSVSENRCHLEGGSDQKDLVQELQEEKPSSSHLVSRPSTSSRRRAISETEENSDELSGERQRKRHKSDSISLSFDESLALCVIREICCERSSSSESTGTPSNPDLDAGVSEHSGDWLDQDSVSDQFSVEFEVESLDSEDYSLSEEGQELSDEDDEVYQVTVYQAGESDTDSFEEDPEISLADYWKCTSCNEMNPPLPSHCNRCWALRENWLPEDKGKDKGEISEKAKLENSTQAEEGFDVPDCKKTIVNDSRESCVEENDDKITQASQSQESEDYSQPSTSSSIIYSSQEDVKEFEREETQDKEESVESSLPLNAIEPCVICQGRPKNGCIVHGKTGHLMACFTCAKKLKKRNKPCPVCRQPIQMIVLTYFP
MPTP block = inhibitors of mitochondrial permeability transition pore | 360,000 tested, 1.4% active | inhibition, % at 10 µM | isolated mouse mitochondria, Ca2+ swelling absorbance, 30 min | AID 602449;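 active means inhibition of 50% or more, scaled per plate between neutral and stimulator controls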;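 further: 0% = DMSO wells given calcium and 100% = 1 mM EGTA wells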
MPTP counter = membrane potential counter-screen of mitochondrial pore inhibitors. 5,000 tested, 78% active. AID 624504. shares compounds with MPTP block. inhibition, % at 10 µM. isolated mitochondria, Rhodamine 123 fluorescence; in the data active means inhibition above about 22%;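 further: 0% = DMSO vehicle and 100% = positive control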
MPTP swell DR = dose response confirmation of mitochondrial permeability transition pore inhibitors; AID 651561; 780 tested, 58% active; shares compounds with MPTP block; isolated mitochondria swelling, absorbance; IC50, µM; in the data active means IC50 below about 20 µM
MPTP cs DR = MPTP inhibitor counter-screen activity, dose response; shares compounds with MPTP block; 780 tested, 49% active; isolated mitochondria counterscreen, fluorescence read-out; IC50, µM; in the data active means IC50 below about 80 µM
The depositor's hits bear a star; i = inactive; . = no result shown; ! = not active in a repeat.

SMILES	Beta apoptosis	SKKanGAS inh	NR3A LBD binder	CSC inhib	Mdm2 MdmX PPI	MPTP block	MPTP counter	others
CCOC(=O)C1=CCN(S(=O)(=O)c2ccc(C)cc2)C1c1ccccc1F (centres undefined)	.	.	.	.	.	0	.
O=C(COc1ccc2c3c(c(=O)oc2c1)CCC3)N[C@@H](Cc1ccccc1)C(=O)O	-8	2	-2	-5	4	2	.
Cc1n[nH]c(=O)c2c(NC(=O)CSc3nncn3C(C)C)oc(C)c12	-5	.	-1	-16	29	-1	.
CCOC(=O)c1ccc(NC(=O)Nc2ccc(Cl)cn2)cc1	2	-16	-3	.	-15	15	.
COc1cccc(CN(C)C(=O)CSCC(=O)Nc2cccc(C)c2)c1OC	-8	.	2	.	-4	-2	.
CSCCC(NC(=O)c1ccccc1Br)C(=O)NNC(=O)c1ccncc1 (centres undefined)	-2	.	-1	.	20	-3	.
COc1ccc(Cl)cc1N(CC(=O)Nc1ccccc1C(=O)NCc1ccco1)S(C)(=O)=O	-2	4	-4	17	5	-2	.
Cc1ccc(C(=O)CN2/C(=C(\O)c3ccccc3)C(=O)c3ccccc3S2(=O)=O)c(C)c1	4	27	0	17	7	-4	.
C[C@H](c1ccccc1)N1C[C@@H](COCc2ccccc2)Oc2cc(N3CCC[C@H]3CO)ccc2S1(=O)=O	.	.	.	.	.	0	.
CC(C)c1ccc(/C=N/NC(=O)c2cccc(Cl)c2)cc1	12	-4	2	91*	.	74*	65*
Cc1cc(Nc2ccc(F)c(F)c2)nc(-c2ccccc2O)n1	9	1	23*	5	45	90*	60*
O=C(CSc1n[nH]c(-c2cccnc2)n1)Nc1ccc(Br)cc1	-3	2	5	.	22	1	.
CC(=O)c1cc2c(cc1NC(=O)C1CCC1)OCO2	2	2	-3	.	-8	1	.
CCOc1ccccc1NC(=O)c1ccc2ccccc2c1	0	-11	2	-5	7	0	.
CCCN(CC(=O)Nc1ccccc1C)C(=O)c1nn(CC)c(=O)c2ccccc12	0	.	0	.	22	2	.
COc1ccc(NC(=S)NC(NC(=O)c2cccc3ccccc23)C(Cl)(Cl)Cl)c([N+](=O)[O-])c1 (centres undefined)	7	13	12*	39	30	70*	55*
Nc1nnc(CC(=O)N/N=C/c2cc([N+](=O)[O-])cc(Br)c2O)s1	-1	.	18*	4	-9	53*	-12
COc1cccc2c(=O)cc(C)n(CC(=O)Nc3ccc(Br)cc3)c12	5	4	-16	4	43	70*	33*
CCCCn1c(N)c(N(CCC(C)C)C(=O)c2ccc3c(c2)OCO3)c(=O)[nH]c1=O	-3	-1	-1	-5	16	0	.
CCc1c(C)nc2ccc(Br)cc2c1Cl	0	2	2	-8	-25	97*	93*
CC(C)(C)c1ccc(S(=O)(=O)Nc2ccc(Cc3ccncc3)cc2)cc1	37	25	-24	20	28	73*	74*
Cc1ccc(S(=O)(=O)Nc2ccc(O)c(Sc3ncn[nH]3)c2)cc1	.	-6	0	4	17	-1	.
CC(=O)c1cccc(NC(=O)Nc2csc3c2CCCC3)c1	3	8	1	-9	-2	80*	94*
COc1ccc2oc(C(=O)NC(C)c3ccccn3)c(C)c2c1 (centres undefined)	0	.	-1	.	4	-1	.
CCCCCc1c2c(cc(O)c1C(=O)O)OC(=O)c1c(cc(OC)cc1C(=O)CCCC)O2	-3	42	-3	0	-7	90*	28*
COc1cc(NC(=O)Cn2nc(C(F)(F)F)c(Br)c2C)cc([N+](=O)[O-])c1	11	10	21*	30	49	85*	82*
COc1ccc(NC(=O)COC(=O)c2c3c(nc4ccccc24)CCCC3)cc1	7	9	-10	-2	37	6	.

Bioassay records deposited in PubChem BioAssay by several laboratories.
